High-throughput results deposited in PubChem BioAssay by National Center for Advancing Translational Sciences (NCATS).
The entries come from a sample that favours hits as a whole.
Eya2 phos inh – Eya2 (human) phosphatase inhibition; O00167; recombinant Eya2, OMFP fluorescence dephosphorylation (OMFP is methylfluorescein phosphate); Potency, µM (doses to about 76.9 µM), for the others: at the top dose activity, negative = inhibition, most hits filed as inhibitors; 330,000 compounds, 0.006% hits; AID 488837; further: on the % scale 0 is the no-effect control and ±100 the full control effect
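Eya2 protein (added as 0.2 uM solution) was preincubated with compound for 10 min at ambient temperature in 50 mM HEPES pH 7.5, 50 mM NaCl, 5 uM MgCl2, 0.05% BSA, 1 mM DTT. OMFP (added at 50 uM) then reacted 10 min; fluorescence read at 485/525 nm.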
a7 integrin act – integrin-mediated muscular dystrophy alleviation activation; alpha7betagal myoblasts, beta-gal FDG fluorescence, 48 h; Potency, µM (doses to about 38.3 µM), for the others: at the top dose activation, actives largely listed as activators; 350,000 compounds, 0.064% hits; AID 624291;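 further: 100% = response of the positive control SU9516; nearly all actives have a fitted effect of over 60% in size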
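alpha7betagal+/- myoblasts (passage 13, 250/well) treated 48 h at 37C with compounds at 1:260 dilution of DMSO stock. Lysed, then beta-galactosidase activity read as FDG fluorescence (ex 480/em 540) after 30 min, with pre-read for autofluorescence.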
p53 reactivator – re-activators of mutant p53; H1299 p53-A138V BP100-luciferase reporter, luminescence, 24 h; Potency, µM (titrated, usually from 92.2 µM), for inactives: at the top dose activity change, positive = activation, most hits filed as activators; 320,000 compounds, 0.063% hits; further: % of control where 0% means no effect; nearly all actives have a fitted effect of over 45% in size
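p53-null H1299 cells stably carrying temperature-sensitive p53-A138V and a BP100-luciferase reporter were pinned with compounds (4-point, 1:5 series) and held 24 hrs at 37 deg C. Luminescence was read 10 min after detection reagent.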
Mm-Cpn inhibitor – M. maripaludis TRiC chaperonin inhibition. Potency, µM (doses to about 76.9 µM), inactives show top-dose activity, negative = inhibition, hits mostly inhibitors. 330,000 compounds, 0.031% hits. purified Mm-Cpn ATPase, ADP Transcreener TR-FRET; further: on the % scale 0 is the no-effect control and ±100 the full control effect; nearly all actives have a fitted effect of over 80% in size
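ATP (10 uM final) was added to archaeal chaperonin (25 nM final) after 10 min exposure to test compound at 37°C; after 30 min further incubation, ADP was detected by competitive TR-FRET.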
USP2a block – blocks human ubiquitin-specific protease USP2a; O75604; USP2 core, Ub-CHOP2 coupled fluorogenic reporter, 485/531; Potency, µM (top dose mostly 38.3 µM), inactives show at the top dose activity change, negative = inhibition, usual class: inhibitors; 330,000 compounds, 0.01% hits;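 further: plate controls were DMSO wells for no effect and full inhibition by NEM control for full effect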
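Deubiquitinase activity read as fluorescence (485/531 nm) after Ub-CHOP2 cleavage activates the enterokinase reporter on its substrate; USP2 core 10nM, Ub-CHOP2 and substrate 25nM each, 30min compound preincubation then 60min RT; data normalized to NEM, curves fitted.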
ClpP mod – qHTS Assay for Activators of ClpP; ATP-dependent Clp protease proteolytic subunit (Bacillus subtilis (strain 168)), P80244; purified B. subtilis ClpP, FRET peptide cleavage, 20 min; Potency, µM (top dose mostly 57.5 µM), for the others: top-dose activity change, negative = active; 340,000 compounds, 1.9% hits; AID 651965, 2013; active means well fitted falling curve with a large enough effect; inconclusive means small, poorly fitted or top-dose-only effect; inactive means no such curve, though single readings can be large or run the other way; further: the source files actives as falling curves though it sought activators and does not explain the sign; nearly all actives have a fitted effect of over 65% in size
Target sequence (P80244 whole entry, looked up): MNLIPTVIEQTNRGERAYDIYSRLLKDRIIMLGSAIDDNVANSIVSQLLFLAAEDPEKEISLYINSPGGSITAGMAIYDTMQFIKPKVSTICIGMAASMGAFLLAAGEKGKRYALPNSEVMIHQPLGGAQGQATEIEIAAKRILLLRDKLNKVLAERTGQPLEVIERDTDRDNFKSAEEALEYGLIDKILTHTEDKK
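Buffer: 100 mM Tris/HCl pH8, 100 mM KCl, 0.05% low protease BSA, 2.5% glycerol, 0.01% Tween-20. ClpP 10 microg/mL final; 20 min RT; delta FRET normalized to ADEP and DMSO controls.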
* = called active by the depositor; ? = inconclusive; . = no result given; [ ] = another dose, or the depositor's remark. Unless noted, the call rests on the fitted dose curve; in most records, active means well fitted curve in the direction sought with a large enough effect; inconclusive means small, poorly fitted or top-dose-only effect, or another doubt; inactive means no such curve, though single readings can be large; an effect the other way counts as inactive or inconclusive. Potency means the concentration at half of the fitted maximal effect.

SMILES	Eya2 phos inh	a7 integrin act	p53 reactivator	Mm-Cpn inhibitor	USP2a block	ClpP mod
COC(=O)Cc1c(O)ccn(Cc2ccc3c(c2)OCO3)c1=O	-11.4%	10µM*	-3.5%	-1.9%	1.2%	0.4%
COc1ccc2[nH]c(=O)c(C(c3nnnn3CC3CCCO3)N3CCc4ccccc4C3)cc2c1 (centres undefined)	17.4%	-15.5%[7.66 µM]	-5.0%	-0.8%	1.2%	31.6µM*
CNc1ccccc1C(=O)OC(C)C(=O)Nc1ccc(Cl)cn1 (centres undefined)	8.4%	4.9%	-10.2%	-19.1%	-1.0%	25.1µM*
O=C(Oc1ccc(Cl)c2cccnc12)N1CCOCC1	-6.9%	-7.8%	?	-0.4%	1.1%	31.6µM*
O=c1oc2ccc3ccccc3c2cc1-c1nnc(-c2ccccc2)o1	9.1%	9.1%	7.1%	0.4%	3.2%	14.1µM*
C[C@@H]1[C@H](c2ccccc2)OCCS(=O)(=O)N1Cc1ccccc1Br	.	.	.	.	.	-4.5%
C[n+]1c(/C=C/c2ccnc3ccccc23)cc(/C=C/c2ccnc3ccccc23)c2ccccc21	.	.	.	.	.	0.1%
CCN1CCN(c2ccc(S(=O)(=O)N3CCCCC3)cc2NC(=O)c2cc3ccccc3o2)CC1	-21.5%	-11.0%	2.0%	-0.3%	-0.1%	15.8µM*
C(#Cc1ccccc1)Cn1nnc2ccccc21	1.9%	?	?	0.8%	-0.3%	28.2µM*
Cn1c(=O)n(C)c2cc(CNCc3ccccc3Cl)ccc21	.	.	.	.	.	-1.8%
COc1ccc(CNC(=O)c2ccccc2C(=O)O)cc1	1.4%	?	1.8%	1.7%	0.4%	1.2%
CCc1n[nH]c2c1C(=O)CC(C)(C)C2	2.9%	-1.5%	11.1%	-1.8%	2.2%	25.1µM*
CCN(CC)c1nn2c(=O)c(C(=O)NCCc3ccccc3C)cnc2s1	.	.	.	.	.	3.98µM*
Cc1cc(-c2ccc(N=Nc3c(S(=O)(=O)O)cc4cc(S(=O)(=O)O)cc(N)c4c3O)c(C)c2)ccc1N=Nc1c(S(=O)(=O)O)cc2cc(S(=O)(=O)O)cc(N)c2c1O	?	.	-19.4%	31.6µM*	10µM*	.
Cc1ccc2[nH]c(=O)c(C(c3nnnn3CC3CCCO3)N3CCCc4ccccc43)cc2c1 (centres undefined)	4.8%	-57.4%	-2.2%	-0.4%	4.2%	-3.7%
COc1ccc(CNC(=O)Nc2cccc3ccccc23)cc1	1.0%	-10.6%	3.4%	-3.3%	7.4%	31.6µM*
CCC(C)(C)n1nnnc1C(c1cc2cc3c(cc2[nH]c1=O)OCO3)N1CCN(C)CC1 (centres undefined)	-4.0%	-2.8%	0.8%	-0.7%	3.2%	8.91µM*
Cc1cccc(-c2ccc3ncnc(N(C)Cc4ccco4)c3c2)c1	-13.8%	.	.	1.3%	-0.7%	.
Cc1ccc(CSc2nnc(-c3ccc(NC(=O)CCc4ccccc4)cc3)n2C)cc1	.	.	.	.	.	-3.4%
CC(C)C(=O)Nc1cccc(C(=O)Nc2nnc(CC(C)(C)C)s2)c1	.	.	.	.	.	0.2%
Nc1c(S(=O)(=O)c2cccs2)c2nc3ccccc3nc2n1Cc1ccccc1	-1.8%	2.3%	-1.0%	-18.9%	-4.1%	35.5µM*
Cc1ccc(CNC(=O)CCN2C(=O)COc3ccc(C)cc32)cc1	.	.	.	.	.	0.4%
COCc1cc(C)n(CC(=O)NC(C)c2ccccc2)c(=O)c1C#N (centres undefined)	2.1%	0.1%	-3.9%	1.5%	-2.1%	15.8µM*
CCOC(=O)C1CCN(C(=O)CCNS(=O)(=O)c2ccc(C)cc2)CC1	-20.5%	-3.4%	-0.6%	1.5%	-0.8%	0.9%
CCS(=O)(=O)c1oc(-c2ccc(F)cc2)nc1S(=O)(=O)c1ccc(Br)cc1	.	.	.	.	.	-5.5%
